Only some compounds are listed: those with a hit (about 21% of all), similar ones and a draw of the others.
IL1B secr inh: inflammasome signaling inhibition, IL-1 beta readout; THP-1 LPS/ATP IL-1B secretion, AlphaLISA, 16 h; active compounds read low; activity change, % at 57.5 µM; 360,000 tested, 4.7% active; in the data active = activity change below about -50%; inconclusive = mostly about -30% to -49%
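Secreted IL-1B measured by AlphaLISA bead assay after 16 h compound exposure of THP-1 cells; compounds (final up to 57.5 uM) added 1 h before LPS (250 ng/mL) and ATP (1.25 mM) stimulation; lower signal means less secretion.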
VP16 counter: Gal4-VP16 reporter inhibition counter-screen; Drosophila S2 Gal4-VP16 UAS-luciferase, luminescence, 20 h; Potency, µM (titrated, usually from 53.6 µM), for the others: top-dose activity, negative = inhibition, most hits filed as inhibitors; 310,000 tested, 3.5% active; AID 2546;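 also: Gal4-VP16 expression switched on by copper sulfate through the metallothionein promoter; potency is read from the fitted curve at half-maximal effect; nearly all actives have a fitted effect of over 50% in size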
TDP1 cell noCPT: qHTS for Inhibitors of human tyrosyl-DNA phosphodiesterase 1 (TDP1): qHTS in cells in absence of CPT | Potency, µM (series often up to 46.2 µM), for inactives: top-dose activity change, negative = growth inhibition, actives largely listed as inhibitors | AID 686978, 2013 | DT40 Tdp1-/- hTDP1 cells, no CPT, ATP luminescence, 48 h | 420,000 tested, 15% active; also: potency is read from the fitted curve at half-maximal effect; nearly all actives have a fitted effect of over 55% in size
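Seeded 400 DT40-hTDP1 cells/well (vehicle DMSO, no 20 nM CPT); pinned compounds; ≥48 hr at 37 °C; CellTiter-Glo luminescence as viability measure.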
RORgamma inh: blocks mouse ROR gamma transcriptional activity. P51450. Drosophila S2 Gal4-RORgamma UAS-luciferase reporter, 20 h. Potency, µM (top dose mostly 53.6 µM), for the others: at the highest dose activity change, negative = inhibition, usual class: inhibitors. 310,000 tested, 5.4% active. AID 2551; also: potency is read from the fitted curve at half-maximal effect; nearly all actives have a fitted effect of over 60% in size
Target sequence (P51450 whole entry, looked up, the tested form may be a part): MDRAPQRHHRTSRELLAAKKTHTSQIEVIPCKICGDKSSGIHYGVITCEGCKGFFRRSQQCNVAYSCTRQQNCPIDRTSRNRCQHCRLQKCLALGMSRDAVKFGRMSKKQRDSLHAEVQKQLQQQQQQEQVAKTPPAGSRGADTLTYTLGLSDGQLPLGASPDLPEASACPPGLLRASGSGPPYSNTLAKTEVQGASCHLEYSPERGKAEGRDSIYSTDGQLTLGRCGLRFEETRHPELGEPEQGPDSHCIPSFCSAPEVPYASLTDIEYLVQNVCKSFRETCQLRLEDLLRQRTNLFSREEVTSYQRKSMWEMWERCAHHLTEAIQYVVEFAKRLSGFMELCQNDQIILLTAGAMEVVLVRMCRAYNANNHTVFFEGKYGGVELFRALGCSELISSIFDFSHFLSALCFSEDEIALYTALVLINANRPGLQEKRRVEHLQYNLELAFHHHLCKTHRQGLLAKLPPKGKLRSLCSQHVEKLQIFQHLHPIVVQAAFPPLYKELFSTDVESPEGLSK
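Using a luciferase readout, inhibitors were identified by reduced reporter activity in Drosophila cells coexpressing a copper-inducible Gal4–ROR gamma fusion and UAS-driven Photinus luciferase, incubated 20 hr after 700 uM copper sulfate.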
ELG1 repair inh: inhibitors of ELG1-dependent DNA repair in HEK293T cells. HEK293T ELG1-luciferase reporter, luminescence, 16 h; DNA damage induced by 5-fluorouridine. Potency, µM (doses to about 46.1 µM), inactives show at the top dose activity change, negative = inhibition, hits mostly inhibitors. 330,000 tested, 2.3% active. AID 504467; also: potency is read from the fitted curve at half-maximal effect; nearly all actives have a fitted effect of over 55% in size
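Overnight (16 hr) co-exposure of 2,000 cells/well to 5-fluorouridine and compound at 37 °C preceded detection. Luciferase was quantified via ONE-Glo luminescence; loss of signal denotes inhibition.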
TDP1 cell CPT: growth inhibition of DT40 Tdp1-/-;hTDP1 cells with camptothecin (screen for TDP1 inhibitors); chicken DT40 Tdp1-/-;hTDP1 cells + 20 nM CPT, ATP luminescence, 48 h; Potency, µM (titrated, usually from 46.2 µM), without a hit: at the top dose activity change, negative = growth inhibition, most hits filed as inhibitors; 420,000 tested, 12% active; also: potency is read from the fitted curve at half-maximal effect; nearly all actives have a fitted effect of over 55% in size
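Chicken DT40 Tdp1-/- cells stably complemented with human TDP1 were seeded at 400 cells/well in medium containing 20 nM camptothecin, exposed to pin-transferred compounds, and grown at 37 °C for at least 48 hr. Viability was read as ATP luminescence.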
Active calls of the source: *; u = inconclusive; x = not tested or not shown; [ ] = remark or other dose. Unless noted, calls follow the shape of the dose curve; as a rule, active = well fitted curve in the direction sought with a large enough effect; inconclusive = small, poorly fitted or top-dose-only effect, or another doubt; inactive = no such curve, though single readings can be large; an effect the other way counts as inactive or inconclusive. % is scaled to controls: 0 for no effect and ±100 for the full control effect.

SMILES	IL1B secr inh	VP16 counter	TDP1 cell noCPT	RORgamma inh	ELG1 repair inh	TDP1 cell CPT
Cc1cccc(NS(=O)(=O)c2cccc(C(=O)N3CCCC(C(F)(F)F)C3)c2)c1 (configuration not stated)	0.4	x	u	x	-3.4%	u
O=c1[nH]cc(S(=O)(=O)N2CCN(c3ccccc3F)CC2)c(=O)[nH]1	-3.6	x	-23.1%	x	x	0.6%
CCN1CCN(c2cc(C)c3cc(NC(=O)/C=C/c4ccc(OCCC(C)C)cc4)ccc3n2)CC1	x	x	4.11µM*	x	x	4.61µM*
Cc1ccc(NC(=S)NCC2CCCO2)c(OC(F)F)c1 (configuration not stated)	-12.7	u	0.4%	11.2µM*	u	0.8%
CCc1cc(-c2[nH]ncc2-c2ccc3c(c2)OCO3)c(O)cc1O	-89.1*	-7.3%	11.2µM*	-28.1%	u	18.4µM*
CC1(C(=O)N(CC(=O)NC2CCCC2)Cc2ccco2)CC(=O)N=C2C=CC=CN21 (configuration not stated)	7.3	-9.3%	11.3%	-23.1%	12.9%	0.5%
O=C(CCl)Nc1cc(SCC(O)CO)cc([N+](=O)[O-])c1 (configuration not stated)	-101.3*	5.01µM*	u	u	3.26µM*	4.61µM*
COc1ccc(OC)c2sc(N(CCN(C)C)C(=O)/C=C/c3cccs3)nc12	-103.1*	10µM*	u	15.8µM*	u	u
COc1ccc(CNC(=O)CCc2c(C)c3cc4c(C)coc4cc3oc2=O)cc1	x	x	14.6µM*	x	x	u
Cc1ccccc1OCC(=O)OCc1cc(=O)n2ccsc2n1	x	x	u	x	x	-22.0%
CCc1ccc(CNC(=O)c2ccc3c(c2)nc2n3CCOC2)cc1	x	x	u	x	x	-24.3%
CCCCn1nnnc1C1(C)CCC(=O)N1CCc1ccccc1F (configuration not stated)	13.6	x	-20.0%	x	x	-3.5%
O=C1CN(C(=S)NC(=O)c2ccccc2[N+](=O)[O-])CCN1	30.2	-4.1%	20.6%	-17.5%	15.8%	-3.1%
COc1cccc(N2C(=O)C(CC(=O)Nc3ccccc3)N(CCc3sccc3C)C2=O)c1 (configuration not stated)	x	x	u	x	x	18.4µM*
Cc1cnc(CNc2cc(-c3cccc(C#N)c3)ncn2)cn1	x	-5.0%	-11.1%	37.5%	x	-10.3%
COc1ccccc1N1CCN(c2ccc(=O)n(CC(=O)Nc3cc(F)ccc3C)n2)CC1	x	x	23.1µM*	x	x	14.6µM*
O=C1C[C@@H](O)[C@@H](O)[C@H]2[C@@H]3C(=O)N(C4CCCCC4)C(=O)[C@@H]3CC[C@H]12	x	-2.0%[10 µM]	x	-0.1%[10 µM]	x	x
CC1CN(c2ccc([N+](=O)[O-])c(NCCOc3ccccc3)c2)CCN1 (configuration not stated)	-61.6*	-4.3%	u	-2.5%	6.3%	u
CCC(C)c1ccc(NC(=S)NCCn2cc(Cl)cn2)cc1 (configuration not stated)	u	10µM*	20.6µM*	3.16µM*	-12.4%	u
Cc1cccc(Nc2nnc(SCC(=O)c3c(N)n(C4CC4)c(=O)[nH]c3=O)s2)c1	38.6	x	u	x	-15.5%	-16.6%
O=C(CSCc1c(Cl)cccc1Cl)Nc1ccc2c(c1)OCCO2	11.9	u	u	-1.8%	-2.2%	-23.1%
COc1ccnc(CSC(N)=Nc2cccc(C(F)(F)F)c2)c1	-103.6*	12.6µM*	16.4µM*	6.31µM*	16.3%	11.6µM*
O=C(OCC(=O)N1CCOCC1)c1ccccc1OCc1ccc(Cl)cc1	-17.5	x	u	x	u	10.9%
Cc1ccc(C(=O)Nc2cccc(-c3nc(CNC(=O)[C@@H]4C[C@@H](C)NC(=S)N4)c(C)o3)c2)s1	x	x	u	x	x	-13.1%
Cc1c(C(=O)NCCc2ccc(Cl)cc2)cccc1-n1cnc2cccnc21	x	x	13µM*	x	x	14.6µM*

Compound activity as filed in PubChem.
